PubChem BioAssay AID630 (Emory University Molecular Libraries Screening Center, 2007)
Out of some 88,000 compounds screened, about 260 (0.3%) were called active. This excerpt belongs to a sample that is enriched for actives. Values without a mark were called inactive.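 The calls were made as follows: active = compounds that reduce the energy-transfer binding signal between the protein and its labelled peptide by more than half; inactive = the rest.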

Target: Mothers against decapentaplegic homolog 3 (Homo sapiens) (UniProt P84022)
Experiment: Smad3/FoxH1 peptide binding inhibitors, primary screen, biochemical, TR-FRET (AID 630);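 also: 0% = Smad3 plus labelled peptide maximal FRET and 100% = peptide-only background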
Settings: TR-FRET Smad3/Dy647-FoxH1 peptide binding, europium anti-His; at 25 µM; active compounds read high

Chain of Mothers against decapentaplegic homolog 3 (Homo sapiens) (P84022 whole entry, looked up): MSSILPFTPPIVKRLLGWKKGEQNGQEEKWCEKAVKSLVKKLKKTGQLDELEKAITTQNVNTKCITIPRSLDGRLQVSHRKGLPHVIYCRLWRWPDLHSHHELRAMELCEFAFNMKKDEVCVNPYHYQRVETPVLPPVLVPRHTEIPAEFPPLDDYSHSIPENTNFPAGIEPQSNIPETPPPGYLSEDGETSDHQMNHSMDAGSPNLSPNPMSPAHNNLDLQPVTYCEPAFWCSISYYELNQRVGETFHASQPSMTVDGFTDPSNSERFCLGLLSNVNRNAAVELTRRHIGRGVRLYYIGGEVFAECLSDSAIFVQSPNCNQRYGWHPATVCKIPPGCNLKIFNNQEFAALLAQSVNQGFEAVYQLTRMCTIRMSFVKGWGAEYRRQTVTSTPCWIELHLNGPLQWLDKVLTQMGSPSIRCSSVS

Compound | inhibition
COc1ccc(NC(=O)C(CC(C)C)NS(=O)(=O)c2ccc3c(c2)CCN3C(C)=O)cc1OC (centres undefined) | 2.09%
COC(=O)C1=C(C(=O)c2ccc(C)cc2)C(c2ccccc2)n2nnnc2N1 (centres undefined) | -4.2%
COc1ccc(C2(CNC(=O)C(c3ccccc3)c3ccccc3)CCOCC2)cc1OC | 3.2%
COCCOCCn1cnc2ccccc21 | 8.15%
c1ccc2c(-c3nn4nnnc4c4ccccc34)cccc2c1 | 1.52%
COC(=O)c1ccc(NC(=O)C23CC4CC(C2)CC(n2cnc(Cl)n2)(C4)C3)cc1 | 4.51%
COc1ccc(S(=O)(=O)N2CCOCC2)c(C)c1C | 15.3%
O=C(c1cc2sccc2n1Cc1ccc(F)cc1)N1CCc2ccccc21 | 4.44%
Cc1nnc(SCc2nc3ccccc3nc2C)s1 | 1.94%
CC1=CC(=O)C=CC1(C)C(Cl)(Cl)Cl (centres undefined) | -10.9%
Cc1ccc(C2NC(=S)NC3=C2N2CCC3CC2)cc1 (centres undefined) | 2.12%
N#CC1=C(N)N(c2ccccc2)C2=C(C(=O)CCC2)C1c1ccccc1 (centres undefined) | -6.32%
COc1ccc(C(C#N)Nc2ccccc2C)cc1 (centres undefined) | -2.51%
Cc1cccc(C(=O)Nc2ccccc2N2CCN(c3ccc(F)cc3)CC2)c1 | 3.31%
O=C(O)CCCCc1nc2ccccc2s1 | -2.94%
CCOc1cc2[nH]c(=S)n(Cc3ccc(C(=O)NCCOC)cc3)c(=O)c2cc1OCC | -0.98%
Cc1oc(-c2ccccc2Cl)[n+]([O-])c1C | 2.52%
CCOCCOCCC(C(=O)O)P(=O)(c1ccccc1)c1ccccc1 (centres undefined) | 71.7% (active)
CC1(C)C2CCC13CS(=O)(=O)NC3C2 (centres undefined) | 7.24%
CCOCCCNC(=O)C(NC(=O)CNC(=O)c1ccccc1)c1ccc(C)cc1 (centres undefined) | -6.68%

Compound | inhibition
CCn1c(SCC(=O)Nc2ccc(OC)c(OC)c2)nnc1-c1c[nH]c2ccccc12 | -6.68%
C/C(N[O-])=C(\C)[N+]([O-])=[Co].CC(=N\[O-])/C(C)=N/[O-].[CH2-]CCN1CCOCC1.c1ccncc1 | 25%
O=C(NCCCCCCNC(=O)NCc1ccco1)NCc1ccco1 | 10.3%
COc1ccc(-c2nc3ccccc3n2CCC(C)C)cc1OC | -3.34%
CC(C)Nc1ncnc2c1nnn2Cc1ccccc1 | -8.78%
Cc1ccc(-n2ccc(=O)c(C(=O)O)n2)cc1 | 0.02%
COC(=O)Nc1ccc(S(=O)(=O)N2CCN(CCN3C(=O)C4C5C=CC(C5)C4C3=O)CC2)cc1 (centres undefined) | 6.97%
Nn1c(Cc2cccc3ccccc23)nnc1SCC(=O)N1CC(=O)Nc2ccccc21 | -9.99%
Cc1cccc(-n2c(N)cc(=O)nc2SC(C)C(=O)NC2CCCCC2)c1 (centres undefined) | 5.17%
CCOC(=O)c1ccc2c(c1)nc(SCC(=O)NC(C)C)n2CC | 20%
Cc1nn(-c2ncc(C(F)(F)F)cc2Cl)c(=O)n1-c1ccccc1 | 9.91%
Cc1cccc(-n2c(Cc3cc(=O)[nH]c(=O)[nH]3)nnc2SC(C)C)c1 | 62% (active)
COc1ccc(C(=O)CN2C(=O)NC(C)(c3ccc(C)cc3)C2=O)cc1OC (centres undefined) | 0.23%
C=CCN(N=Nc1cccc([N+](=O)[O-])c1)c1cccc([N+](=O)[O-])c1 | 5.93%
Cc1cccc(C)c1NC(=O)CSc1nnc(-c2ccccc2)n1Cc1ccc2c(c1)OCO2 | 14.3%
O=C1CSC(c2ccc(Cl)cc2)N1 (centres undefined) | 13.1%
O=C(N/N=C/c1ccc(O)cc1)/C(=C/c1ccc([N+](=O)[O-])cc1)NC(=O)c1ccccc1 | -3.81%
CS(=O)(=O)c1ccc(/C=N/NC(N)=S)cc1 | 20.2%
CCCCCCOc1ccc(OC(=O)c2cccnc2)cc1 | 0.33%
Cc1cc(C)c(S(=O)(=O)N2C=CC(C(F)(F)F)=NCC2)c(C)c1 | -6.95%

Compound | inhibition
Cc1cc2nc(SCCN3CCOCC3)[nH]c2cc1C | 2.4%
CCN1C(=O)C(CC(=O)Nc2cc(C)ccc2C)SC1=Nc1ccc(S(N)(=O)=O)cc1 (centres undefined) | -12.6%
O=C(Nc1ccc2c(c1)OCCO2)C(c1ccc(F)cc1)N1CCCCC1 (centres undefined) | -0.28%
CC(C)(C)NC(=O)CN(Cc1cccs1)C(=O)CNS(=O)(=O)c1ccccc1 | -8.34%
CC1CCCCC1NC(=O)C1CCCN1S(=O)(=O)c1cccc2nsnc12 (centres undefined) | -19.4%
Cc1ccccc1-n1c(C)cc(/C=C2\NC(=O)NC2=O)c1C | 10.8%
Clc1ccc(C2=CSC3=Nc4cccc5cccc(c45)N23)cc1 | 19.6%
COC(=O)c1ccccc1Sc1c(/C=N/OCc2ccc(Cl)cc2)c(C(F)(F)F)nn1C | 1.08%
Cn1ncc2c(Nc3cccc4ccccc34)ncnc21 | 2.63%
CC(C)(C)C(=O)c1cnc(Nc2ccccc2)s1 | -2.94%
CC(=O)N1CCCc2cc(S(=O)(=O)CCC(=O)N3CCN(c4ccccc4)CC3)ccc21 | 3.39%
CCc1c(O)cc2n(c1=O)-c1ccccc1C2(C)C | 7.56%
Cn1cnc([N+](=O)[O-])c1Nc1ccccc1O | -0.46%
Cc1ccccc1CSCCNC(=O)c1ccc(Cl)c(S(=O)(=O)N2CCOCC2)c1 | 4.77%
Cc1ccc(-c2cc(C(=O)NCC3CCCO3)c3ccccc3n2)o1 (centres undefined) | 0.54%
O=C(NC1(C(F)(F)F)NC(=O)N(Cc2cccnc2)C1=O)c1ccccc1Cl (centres undefined) | 40.1%
CC(=O)C1=C(C)NC(C)=C(C(C)=O)C1c1cn(-c2ccccc2)nc1-c1cccs1 | -6.06%
CCn1c(C)nc2cc(C(=O)NNS(=O)(=O)c3ccc(C)cc3C)ccc21 | 2.77%
C[C@H]1O[C@@H](CC(=O)O)Cc2c1c(O)c1c(O)cc(-c3cc(=O)c4c(=O)c5c(c(=O)c=4c3=O)C[C@H](CC(=O)O)O[C@@H]5C)c(O)c1c2O | 95.5% (active)
